# Cycloheximide cs: affects cycloheximide protein synthesis inhibition readout, counter-screen; cell reporter, cycloheximide protein synthesis inhibition counterscreen; 12% of 300,000 active; max response, %; in the data active = max response mostly above about 13%, no sharp cut-off; inactive = mostly below about 14%; note: read at 38.3 µM for the half of the compounds with a filed dose; 0% is about no effect
# Shiga inhibitor: Shiga toxin inhibition. inhibition, % at 38.7 µM. 9.2% of 290,000 active. Vero cells, Shiga toxin protein synthesis inhibition reporter. AID 2315; in the data active = inhibition mostly above about 28%, no sharp cut-off; inactive = mostly below about 43%; note: 0% is about no effect
# NS1 inh: influenza NS1 inhibition; AID 2326; Potency, µM (top dose mostly 46.1 µM), without a hit: at the top dose activity, positive = more growth; 0.4% of 270,000 active; note: potency is the fitted concentration of half-maximal effect; actives are rising curves; nearly all actives have a fitted effect of over 50% in size
#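 Growth recovery, yeast-based: influenza A NS1 expressed in S. cerevisiae causes slow growth, and suppressors are detected by OD600. The parent strain without NS1 is used as positive control.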
# Pf growth 48h: P. falciparum growth inhibition at 48 hours (one generation). P. falciparum luciferase growth in erythrocytes, 48 h. Potency, µM (highest dose often 28.7 µM), inactives show at the highest dose activity change, negative = inhibition, most hits filed as inhibitors. 5.9% of 310,000 active; active = well fitted inhibition curve with a large enough effect; inconclusive = small, poorly fitted or top-dose-only effect, or another doubt; inactive = no such curve, though single readings can be large or run the other way; note: potency is the fitted concentration of half-maximal effect; % is set by controls: 0 for no effect and ±100 for the full control effect
#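 Growth was read as firefly luciferase luminescence after a 48 h, 37 C, 5% CO2 exposure of compounds to reporter-bearing P. falciparum cultures (0.1% parasitemia, 2% hematocrit final) in Albumax-supplemented RPMI 1640.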
# SARS PLpro yeast-1: inhibitors of SARS-CoV papain-like protease in yeast; S. cerevisiae expressing SARS-CoV PLpro, growth rescue; Potency, µM (titrated, usually from 32.9 µM), for the others: at the highest dose activity, positive = growth rescue, most hits filed as activators; 0.19% of 330,000 active; AID 485353; note: potency is the fitted concentration of half-maximal effect; 0% is about no effect; nearly all actives have a fitted effect of over 55% in size
# Pf growth 96h: P. falciparum growth inhibition at 96 hour, primary screen for plastid delayed-death inhibitors | P. falciparum luciferase reporter growth, 96 h | Potency, µM (highest dose often 28.7 µM), for inactives: at the highest dose activity change, negative = inhibition, actives largely listed as inhibitors | 6.9% of 320,000 active | AID 504834; active = well fitted inhibition curve with a large enough effect; inconclusive = small, poorly fitted or top-dose-only effect, or another doubt; inactive = no such curve, though single readings can be large or run the other way; note: potency is the fitted concentration of half-maximal effect; % is set by controls: 0 for no effect and ±100 for the full control effect
#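 P. falciparum expressing integrated firefly luciferase grown in erythrocytes (2% hematocrit, 0.05% parasitemia final) with compounds for 96 hours at 37 C, 5% CO2. Growth inhibition read as loss of luminescence after adding luciferase detection reagent.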
# SARS PLpro yeast-2: Rescues yeast growth by inhibiting SARS-CoV PLpro; shares compounds with SARS PLpro yeast-1; yeast expressing SARS-CoV PLpro, growth phenotype rescue; calls only; 19% of 1,000 active; AID 652038; call rule not given here
# Starred values were filed as active, the others as inactive; i = inactive; ? = inconclusive; · = no result given; + = active, no number; [ ] = another dose, or the depositor's remark. These entries were drawn from the full list. Unless noted, calls come from the whole dose curve.
SMILES,Cycloheximide cs,Shiga inhibitor,NS1 inh,Pf growth 48h,SARS PLpro yeast-1,Pf growth 96h,SARS PLpro yeast-2
CN(CC(=O)Nc1ccc(Cl)c(C(F)(F)F)c1)C(=O)/C=C/c1cccs1,·,·,·,?,?,?,i
COc1cccc(C(C(=O)NC(C)(C)C)N(C(=O)CCC(=O)Nc2cc(C)on2)c2ccc3c(c2)OCCO3)c1OC (stereo not drawn),-5,-3,5%,?,2%,-2%,·
Cc1noc(C)c1C(=O)Nc1nc(-c2ccc(F)cc2)cs1,·,·,·,25%,?,19%,i
C[C@H]1CN([C@@H](C)CO)C(=O)Cc2cc(NC(=O)CCC(F)(F)F)ccc2O[C@H]1CN(C)S(=O)(=O)c1ccc(Cl)cc1,·,·,·,·,-2%,·,·
CC(C)CNC(=O)c1cc([N+](=O)[O-])ccc1N1CCOCC1,3,-8,2%,26%,?,56%,i
NC(=S)N/N=C/c1ccccc1,-5,-13,3%,8%,2.5µM*,?,+
Cc1cccc(C)c1Nc1ncnc2ccccc12,-2,-5,4%,0%,1%,-78%,·
O=C(CC1C(=O)NCCN1Cc1c(F)cccc1Cl)NC1CCCC1 (stereo not drawn),1,-10,-2%,-8%,1%,?,·
Cc1ccc(F)cc1NC(=O)c1ccc(NS(=O)(=O)c2ccc(Br)s2)cc1,-1,-3,-3%,-1%,8%,18%,·
COc1cccc(N=CC2=C(O)CC(C)(C)CC2=O)c1,13*,24,30%,-7%,·,-8%,i
CC(C)CC(=O)NC(=S)N1CCN(c2ccc([N+](=O)[O-])cc2Cl)CC1,-3,-4,4%,-28%,?,?,i
Cc1ccc(C(C(=O)NC2CCCCC2)N2CCCC2)cc1 (stereo not drawn),3,6,-4%,31%,-4%,?,·
CCOc1ccc(NC(=S)C(C#N)=C2N(C)c3ccccc3N2C)cc1,-6,-5,·,-5%,3%,?,·
CS(=O)(=O)N(CC(=O)Nc1ccc(S(=O)(=O)N2CCOCC2)cc1)c1cccc(F)c1,-4,19,-2%,20%,0%,41%,·
NC(=O)c1ccc(N2CCC(C(N)=O)CC2)c([N+](=O)[O-])c1,-3,-4,-1%,20%,0%,23%,·
O=C(NNC(=O)c1nc2ccccc2[nH]1)OCc1ccccc1,·,·,·,·,1%,·,·
CC1CCCC(C)N1CC(O)COc1ccc(Cl)cc1 (stereo not drawn),5,10,-5%,?,8%,?,·
O=C(Cn1nnc(-c2ccccc2F)n1)Nc1ccc2c(c1)OCO2,1,-13,-2%,·,?,22%,i
CCOC(=O)CNC(=S)n1ncnc1N,-3,-13,·,19%,-2%,8%,·
O=C(NCC(c1cccs1)N1CCOCC1)c1ccc(Cl)c(S(=O)(=O)N2CCOCC2)c1 (stereo not drawn),-1,24,5%,?,0%,?,·
Cc1ccc(NC(=O)COC(=O)c2ccc(OCc3c(C)noc3C)cc2)cc1S(=O)(=O)N1CCOCC1,1,-13,30%,-20%,8%,?,·
CC(COC(=O)c1ccccc1)(COC(=O)c1ccccc1)/[N+]([O-])=C/c1ccccc1,1,-3,-16%,13%,?,29%,i
Cc1cc(C)n2nc(SCC(=O)N(CC(C)C)c3c(N)n(CC(C)C)c(=O)[nH]c3=O)nc2n1,-2,-6,·,7%,3%,4%,·
CCOC(=O)c1c(CS(=O)(=O)c2ccccc2)n(C)c2cc(Br)c(O)cc12,-1,-6,12%,-29%,3%,-44%,·
O=C(CCCc1nc2ccccc2s1)NC(c1ccccc1)c1ccccc1,1,-9,3%,-18%,0%,?,·
SMILES,Cycloheximide cs,Shiga inhibitor,NS1 inh,Pf growth 48h,SARS PLpro yeast-1,Pf growth 96h,SARS PLpro yeast-2
Cc1cccc(NC(=O)Cn2cnc3c(oc4nc5c(cc43)COC(C)(C)C5)c2=O)c1,13,25,-5%,0%,13µM*,0%,i
C/C(=N\NC(=O)c1cc(-c2cccnc2)nc2ccccc12)c1ccccc1O,11*,17,10%,6.6µM*,10µM*,?,+
COC(=O)c1ccc(N2CCN(CCNC(=O)Nc3ccc(OC)cc3)CC2)cc1,3,6,13%,?,?,-13%,i
Cc1nnc(NC(=O)c2sc3ccccc3c2Cl)s1,11,-21,-237%,-26%,-17%,-26%,·
COc1ccc(CCNC(=O)CCNC(=O)c2ccc(Br)cc2)cc1OC,-1,-14,6%,1%,?,-13%,i
N/C(=N\OC(=O)c1ccc2c(c1)OCO2)c1ccc([N+](=O)[O-])cc1,15,10,1%,-12%,0%,0%,·
CCOc1ccc(-c2c(C(=O)N/N=C/c3ccc(OC)cc3)nnn2-c2nonc2N)cc1,-1,-3,10%,-5%,20µM*,2%,i
CCC(C)n1c(O)c(/C=N/NC(=O)c2ccncc2)c(=O)[nH]c1=S (stereo not drawn),-5,10,26%,13%,11µM*,0%,i
COc1ccccc1CNC(=O)CN(Cc1ccc(Cl)cc1)S(C)(=O)=O,-1,-8,-1%,0%,0%,23%,·
CN(Cc1nc2ccccc2c(=O)[nH]1)Cc1nc2ccsc2c(=O)[nH]1,2,-16,·,?,0%,?,·
CC(=O)CSc1nnc(-c2ccncc2)n1C,-3,-13,1%,·,?,-22%,i
O=C(c1cccs1)N1CCN(S(=O)(=O)c2cccc(Cl)c2Cl)CC1,·,·,·,?,0%,-10%,·
CCOC(=O)C(CC)/C(C)=N\NC(=O)c1ccccc1O (stereo not drawn),18*,33*,-3%,-18%,6.3µM*,31%,i
COc1ccc(N2CCC(CNC(=S)Nc3cccc(OC)c3)C2)cc1 (stereo not drawn),-2,-3,25%,?,6%,-3%,·
CCOC(=O)C1=C(COC(=O)/C=C/c2ccco2)NC(=O)NC1C (stereo not drawn),·,·,·,8%,?,54%,i
CCN(CC)S(=O)(=O)c1cccc(C(=O)N/N=C(\C)c2ccc(O)cc2O)c1,7,17,·,0%,3.5µM*,?,i
NC(=O)c1ccccc1NS(=O)(=O)c1cccs1,-2,12,3%,-5%,0%,-5%,·
C[n+]1cn(/N=C/c2ccccc2)c2ccccc21,8,23,?,?,?,13µM*,i
CCOc1cc(N2CCCC2)ccc1[N+](=O)[O-],-3,-1,-4%,10%,?,6.6µM*,i
O=C(CSc1ccc(F)cc1)NC(=O)NCc1ccccc1,-2,27,·,-6%,-3%,39%,·
O=C(N/N=C/c1ccccc1OC(F)F)c1cc(-c2ccncc2)nc2ccccc12,-3,-8,·,?,13µM*,?,+
C/C(=N\NC(=O)c1ccccc1[N+](=O)[O-])c1c(O)cc(C)oc1=O,-2,8,3%,0%,-19%,43%,·

# Screening data: PubChem, National Center for Advancing Translational Sciences (NCATS)
